Assay results as given in PubChem BioAssay AID720513 (Broad Institute, 2013).
The campaign covered roughly 2,100 compounds. About 480 (23%) were called active. About 5% were inconclusive and are not listed.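 How the source made its calls: active means fitted curve reaches 40% activation at or below the top valid concentration, in every replicate test; inconclusive means replicate tests disagree on the call; inactive means the rest, including activity in the opposite direction.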 A selection follows. Potency and affinity values are given separately.

Test: activators raising PGC1a acetylation in cells, dose response, cell-based, cherry-picked samples, set 6 (AID 720513);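 further: cells made to overexpress flag tagged PGC1a plus GCN5 acetyltransferase by viral infection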
Details: U2OS PGC1a acetylation AlphaLISA, overnight, 0 = neutral, -100 = inhibitor control; series mostly up to 19.5 µM; activation (acetylation increase): at the top concentration

Activation (acetylation increase), inactive:
COc1ccc2c(-c3ccccc3)cc(=O)[nH]c2c1 5.67%
O=C(c1cc(-c2ccccc2)nc2ccccc12)N1N=C(C(F)F)CC1(O)C(F)F (stereo unspecified) -4.21%
C=CCn1c(SCC(=O)Nc2ccc(C(=O)O)cc2)nnc1-c1cccnc1 -17.5%
COc1ccc(NC(=O)N[C@@H]2C=C[C@@H](CC(=O)NCc3ccccn3)O[C@@H]2CO)cc1 8.22%
COc1ccc(C2(NC(C)=O)CCN(C(=O)CCC(=O)O)CC2)cc1 0.064%
CCN(C(=O)C1CC1)C1CCS(=O)(=O)C1 (stereo unspecified) -3.69%
CN(c1ncnc(N)c1[N+](=O)[O-])C1CCS(=O)(=O)C1 (stereo unspecified) -8.48%
COCC(=O)Nc1ccc2c(c1)OC[C@@H](C)N(C(=O)c1ccccn1)C[C@@H](C)[C@@H](OC)CN(C)C2=O 16.6%
CC1CCCCC1NC(=O)C1CCN(S(=O)(=O)N2CCOCC2)CC1 (stereo unspecified) 27.5%
C[C@H](CO)N1C[C@H](C)[C@@H](CN(C)CC2CC2)Oc2cc(-c3cccnc3)ccc2S1(=O)=O -23.9%
CCSc1nnc(NC(=O)CSC2=NCCS2)s1 1.43%
COc1cccc(N2C(=O)CC(N3CCC(c4nc5ccccc5[nH]4)CC3)C2=O)c1 (stereo unspecified) -0.89%
O=C(Cc1ccncc1)NCC[C@H]1CC[C@@H](NC(=O)C2CC2)[C@H](CO)O1 -0.064% [at 21 µM]
CCOC(=O)C1=C(CNCc2ccc(C)cc2)NC(=O)NC1c1cc(C)ccc1C (stereo unspecified) -10.4%
CCN(CC)S(=O)(=O)c1cccc(-c2nnc(SCc3ncc(-c4ccccc4)o3)n2C)c1 13.4%
Cc1nc2ccc(C(=O)Nc3ccccc3Cl)cc2s1 17%
NC(=O)NC(=O)Nc1ccccc1Cl 9.99%
CCN(CC)C(=O)[C@H]1CC(CC(=O)NCc2cccc(C(F)(F)F)c2)C(=O)N2CCc3c([nH]c4ccccc34)[C@]12C (stereo partly specified) -31.4%
O=C(CCNC(=O)C1CCN(S(=O)(=O)c2ccc(F)cc2)CC1)NCc1ccccc1Cl -1.53%
CC(=O)Nc1ccc(S(=O)(=O)N2CCN(c3ccccn3)CC2)cc1 -5.59%
N#Cc1cc2c(=O)n3ccccc3nc2n(Cc2cccnc2)c1=O 5.98%
O=C1C2C3CCC(C3)C2C(=O)N1CNc1ccc(F)cc1 (stereo unspecified) -2.1%
O=c1cc(CSc2ccccn2)[nH]c(=O)[nH]1 -18.7%
Cc1nc2[nH]c(=O)c3c(n2n1)NC1=C(C(=O)CC(C)(C)C1)C3c1ccccc1 (stereo unspecified) 14.3% [at 10 µM]
O=[N+]([O-])c1ccc(Oc2cccc(F)c2)c2ccncc12 -24.5%
Cc1cccc(S(=O)(=O)N(C)C[C@@H]2OCc3cn(nn3)CCCC(=O)N([C@@H](C)CO)C[C@H]2C)c1 -2.84%
O=C(OCn1ncc(Cl)c(Cl)c1=O)c1ccc(C(F)(F)F)cc1 -30.8%
O=C(NC1CCCN(Cc2ccc(Cl)cc2)C1)c1ccccc1C(F)(F)F (stereo unspecified) 19.9%
CCc1nc(N)nc(N)c1-c1ccc(Cl)cc1 -18.4%
CCOC(=O)C1CCN(C2=NC(=O)/C(=C/c3ccc(O)cc3)S2)CC1 -3.08%
Cc1cccc2cc(CN(Cc3nnnn3Cc3ccco3)C3CCCC3)c3nnnn3c12 6.98%
COc1cccc2c1C(CO)N1C(C#N)C3CC(C(=O)O)C(C1C2)N3C (stereo unspecified) -55.3%
Cc1cccc(-n2c(CNC(=O)c3cccc([N+](=O)[O-])c3C)n[nH]c2=S)c1 15.6%
COc1cccc(N(CC(=O)N2CCN(Cc3ccccc3)CC2)S(C)(=O)=O)c1 23.1%
CCC(C)(C)n1nnnc1C(c1cccnc1)N1CCCC(C)C1 (stereo unspecified) 3.35%
C[C@H](CO)N1C[C@H](C)[C@@H](CN(C)C(=O)C2CCCCC2)Oc2cc(C#Cc3ccncc3)ccc2S1(=O)=O -89.9%
O=C(CNC(=O)c1sc2ccccc2c1Cl)NCc1ccccc1 8.91%
Cc1cccc(N(CC(=O)NC(C)(C)C)C(=O)CNC(=O)c2cccs2)c1 17%
COc1ccc(NC(=O)/C(Cl)=C(/Cl)S(=O)Cc2ccccc2)cn1 (stereo unspecified) -114%
O=C(Nc1ccc2c(c1)C(=O)N(c1ccccc1)C2=O)c1cccs1 -23.8%
CN(C)C(=O)C[C@@H]1C=C[C@@H](NS(=O)(=O)c2ccccc2)[C@@H](CO)O1 -4.45%
CO[C@@H]1CN(C)C(=O)c2ccc(NC(=O)Nc3c(C)noc3C)cc2OC[C@H](C)N(CC2CC2)C[C@@H]1C -2.51%
CCS(=O)(=O)c1ccc(O)c(NC(=O)COc2ccc(Br)cc2)c1 5.32%
O=C(CSc1nnnn1-c1ccc(F)cc1)NNC(=O)c1ccco1 -9.31%
CC(=O)Nc1ccc(NC(=O)c2cc(=O)c3ccccc3o2)cc1 -0.676%
Cc1cc(=O)[nH]c2c1c(C)nn2C1CCCC1 -7.95%
